FadD28 FP inh: M. tuberculosis FadD28 bisubstrate binding inhibition; FadD28 bisubstrate probe binding, fluorescence polarization; inhibition, % at 12.5 µM; hit rate 0.22% among 360,000; AID 588549; in the data active means inhibition above about 8.5%, passing the limit was not always enough
UGM FP inh: Mtb UDP-galactopyranose mutase inhibition; P9WIQ1; hit rate 0.06% among 320,000; AID 504406; purified UGM, fluorescence polarization probe displacement; inhibition, % at 10 µM; in the data active means inhibition above about 10%, passing the limit was not always enough
RecA intein inh: Mtb RecA intein splicing inhibition; cell-free RecA intein splicing, fluorescence; inhibition, % (concentration not given with the values); P9WHJ3; hit rate 0.75% among 290,000; AID 2221; in the data active means inhibition above about 30%;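 further: 0% = vehicle wells and 100% = reference inhibitor control wells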
Rv3671c inh: Rv3671c (M. tuberculosis) protease inhibition; AID 2606; P9WHR9; hit rate 0.048% among 320,000; inhibition, % at 5.96 µM; in the data active means inhibition above about 38%;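 further: extracellular domain of Rv3671c used as enzyme; 0% = enzyme with DMSO and 100% = no enzyme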
TcdB GH inh: blocks C. difficile toxin B glycohydrolase activity; hit rate 0.24% among 350,000; P18177; inhibition, % at 9.99 µM; TcdB glycohydrolase enzymatic assay, plate reader; in the data active means inhibition above about 10%
BioA inh: blocks M. tuberculosis BioA enzyme activity; purified M. tuberculosis BioA enzyme, plate reader; inhibition, % at 9.99 µM; hit rate 0.096% among 360,000; AID 602481; in the data active means inhibition above about 40%
GFP chromo cs: counter-screen: blocks GFP chromophore formation; cell-free GFP chromophore formation, fluorescence; hit rate 83% among 2,100; EC50, µM; shares compounds with RecA intein inh; call rule not given here
* hit, by the source's call; ? = inconclusive; / = no result given. Rows were chosen to be rich in hits. Some 0.97% of all compounds tested hit in one or more screens of this group.

SMILES | FadD28 FP inh | UGM FP inh | RecA intein inh | Rv3671c inh | TcdB GH inh | BioA inh | GFP chromo cs
O=C(CNC(=O)c1ccccc1)N/N=C/c1ccc([N+](=O)[O-])o1 | -2 | 1 | 58* | -4 | 0 | / | >38
CS(=O)(=O)n1nc(-c2ccc(Cl)cc2)nc1N | -3 | -2 | 6 | 5 | 0 | / | /
O=C(CCl)c1cc2c3c(c1)CC(=O)N3CCC2 | -3 | 0 | 44* | 1 | -1 | 1 | 39*
C/C(CC(=O)Nc1ccccn1)=N\NC(=O)C(=O)Nc1cccc(C)c1 | -5 | -1 | 6 | 12 | / | -1 | /
O=C1c2ccccc2C(=O)c2c1ncn2-c1ccccc1 | 0 | 0 | 37* | -4 | / | -1 | >38
CCN(CC)C(=O)c1ccc2c(c1[N+](=O)[O-])C(=O)c1ccccc1C2=O | / | 1 | 42* | 11 | / | / | >38
CSc1ccc(C(c2c(C)[nH][nH]c2=O)c2c(C)[nH][nH]c2=O)cc1 | -4 | 2 | 98* | -17 | -2 | 0 | 0.57*
C[C@H](CO)N1C[C@H](C)[C@@H](CN(C)S(=O)(=O)c2ccc(Cl)cc2)Oc2ccc(NC(=O)CCN3CCOCC3)cc2CC1=O | / | / | / | / | 1 | 6 | /
COCC#Cc1ccc(CC[C@H]2O[C@H]3CC[C@H](CO)O[C@H]3C[C@H]2NC(=O)Nc2c(C)noc2C)cc1 | / | / | / | / | 0 | / | /
C[C@@H]1CN([C@@H](C)CO)S(=O)(=O)c2ccc(C#CC3CC3)cc2O[C@H]1CN(C)C(=O)Cc1ccncc1 | / | / | / | / | 0 | -2 | /
CCCCn1c(NS(=O)(=O)c2ccccc2)c(S(=O)(=O)c2ccc(C)cc2)c2nc3ccccc3nc21 | ? | 0 | 76* | -209 | 1 | / | ?
CC/C(=C(\c1ccccc1)c1ccc(OCCN(C)C)cc1)c1ccccc1 | -9 | -4 | 29 | 13 | 1 | 0 | /
O=[N+]([O-])c1ccc(Oc2ccc(F)cc2)c2ccncc12 | -2 | 2 | 67* | 1 | / | -1 | 32*
O=C(CCl)N1CCN(S(=O)(=O)c2ccc3ccccc3c2)CC1 | -3 | 1 | 76* | 4 | 0 | 1 | 28*
COc1cc2[nH]c(=O)n(C3CCCCC3)c(=O)c2cc1OC | -3 | 1 | 0 | 10 | / | / | /
COc1ccc(CN(C)C[C@@H]2Oc3c(NC(=O)C4CCOCC4)cccc3C(=O)N([C@@H](C)CO)C[C@H]2C)cc1 | / | / | / | / | 0 | 1 | /
O=C1C=Cc2ccccc2C1=O | / | 2 | 39* | 2 | / | 0 | 9.1*
Cc1[nH]nc2c1C(CCc1ccccc1)C(C#N)=C(N)O2 (stereo unspecified) | -2 | 0 | 70* | -4 | -3 | 1 | 29*
COc1ccc(S(=O)(=O)Nc2c(O)ccc3ccccc23)cc1OC | 1 | 1 | 96* | -14 | -10 | -1 | 4.6*
Cc1cc(/C=C(\C#N)C(=O)Nc2ccccc2)c(C)n1-c1ccc2c(c1)OCO2 | -3 | -5 | -4 | -6 | 1 | 16 | /
CS(=O)(=O)c1nc(-c2ccc(F)cc2)cc(C(F)(F)F)n1 | -3 | / | / | / | 1 | / | /
Cc1nn(-c2cccc(Cl)c2)c2c1C(c1cccnc1)C(C#N)=C(N)O2 (stereo unspecified) | 3 | 1 | 35* | -158 | / | -4 | 21*
O=C1C(Cl)=C(NCc2ccco2)C(=O)c2ccccc21 | -4 | / | / | / | 0 | / | /
Cc1ccccc1-c1cc2c(nn1)-c1ccccc1C2=O | -1 | -2 | 75* | -100 | / | 0 | 13*
Cc1c(C)c2c(C)[nH]nc2oc1=O | -3 | -2 | 2 | 2 | / | -3 | /
SMILES | FadD28 FP inh | UGM FP inh | RecA intein inh | Rv3671c inh | TcdB GH inh | BioA inh | GFP chromo cs
CCCc1[nH]nc2c1C(c1cccc(OC)c1)C(C#N)=C(N)O2 (stereo unspecified) | -4 | -3 | 42* | -13 | / | 1 | 38*
CC(C)C(=O)N1CCN(c2nc(-c3ccccc3)c3c(c2C#N)CCCC3)CC1 | -1 | -1 | 31* | 11 | / | -1 | >38
O=C(N/N=C/c1ccc([N+](=O)[O-])o1)c1ccc(O)cc1 | -1 | -2 | 56* | 4 | 0 | 1 | >38
Oc1ccc(N=Cc2ccc(O)c(O)c2)cc1 | ? | 3 | 86* | -13 | / | / | 24*
C(=N\Nc1nncc2ccccc12)/c1ccccn1 | 0 | -2 | 38* | -6 | -1 | 1 | 10*
Cc1[nH]nc2c1C1(CCN(C(=O)OCc3ccccc3)CC1)C(C#N)=C(N)O2 | -1 | 0 | 80* | -3 | / | 0 | 30*
COc1ccc(/C=C2/SC(=S)N(CCCC(=O)Nc3cccc(O)c3)C2=O)cc1 | -2 | -4 | 38* | -12 | 0 | -1 | >38
C=CCn1c(N)c(C(=O)Nc2cccc(C)c2)c2nc3ccccc3nc21 | -6 | -1 | 34* | -4 | / | -1 | 24*
O=C(c1ccncc1)N1CC2(C1)[C@@H](c1ccccc1)[C@@H](CO)N2C(=O)CC1CC1 | / | / | / | / | -1 | / | /
COc1ccc2c3c([nH]c2c1)[C@@H](CO)N(C(=O)c1cccnc1)CC31CN(C(=O)NC(C)C)C1 | / | / | / | / | -2 | / | /
Cc1ncc(CN2CCC(C(=O)Nc3ccc(Oc4cccnc4)cc3)CC2)cn1 | -3 | 0 | 0 | -5 | 1 | -2 | /
CO[C@@H]1CN(C)C(=O)c2ccc(NC(=O)Nc3cccc(F)c3)cc2OC[C@@H](C)N(C(C)=O)C[C@H]1C | / | / | / | / | / | 1 | /
c1ccc2sc(N3CCOCC3)nc2c1 | 0 | -1 | -3 | 5 | / | 0 | /
O=C(O)CC1S/C(=N/N=C/c2ccc(-c3ccccc3[N+](=O)[O-])o2)NC1=O (stereo unspecified) | 0 | -3 | 43* | -68 | / | -1 | 17*
CNC(=O)C[C@@H]1CC[C@H]2[C@@H](COC[C@H](O)CN2C(=O)Nc2ccc(Cl)c(Cl)c2)O1 | / | / | / | / | 2 | 0 | /
COc1cccc(-c2cc(NC=O)c3ncc(-c4cccc(C(=O)N(C)C)c4)n3c2)c1 | -1 | / | / | / | -1 | 16 | /
O=C1Cc2ccccc2C(=O)N1CCc1ccccc1 | -2 | 0 | 92* | -51 | 1 | -3 | 5.5*
CN(C)C(=S)N=Nc1[nH]c2ccccc2c1O | / | 1 | 59* | 13 | 0 | / | 8.2*

Screening results: PubChem, several laboratories
